Compound activity (PubChem)
Sampled rows, rich in hits. Any-hit rate of the full collection: about 2.4%.
YjeE inh = displaces an ADP probe from E. coli YjeE (TsaE); P0AF67; purified YjeE enzyme, qHTS inhibition assay; Potency, µM; 0.05% of 71,000 active; AID 605
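Purified YjeE (10 uM) with BODIPY Texas Red-labeled ADP probe (2 uM); compounds pin-transferred, 15 min at room temperature. Binding inhibition read as decreased fluorescence polarization; ADP titration as control.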
BRCT inh green = blocks human BRCA1 BRCT binding to phosphopeptide, green readout; 0.05% of 75,000 active; Potency, µM (titrated, usually from 76.9 µM), most hits filed as inhibitors; P38398; BRCA1 BRCT-phosphopeptide binding, green fluorescence polarization
Target sequence (P38398 whole entry, looked up): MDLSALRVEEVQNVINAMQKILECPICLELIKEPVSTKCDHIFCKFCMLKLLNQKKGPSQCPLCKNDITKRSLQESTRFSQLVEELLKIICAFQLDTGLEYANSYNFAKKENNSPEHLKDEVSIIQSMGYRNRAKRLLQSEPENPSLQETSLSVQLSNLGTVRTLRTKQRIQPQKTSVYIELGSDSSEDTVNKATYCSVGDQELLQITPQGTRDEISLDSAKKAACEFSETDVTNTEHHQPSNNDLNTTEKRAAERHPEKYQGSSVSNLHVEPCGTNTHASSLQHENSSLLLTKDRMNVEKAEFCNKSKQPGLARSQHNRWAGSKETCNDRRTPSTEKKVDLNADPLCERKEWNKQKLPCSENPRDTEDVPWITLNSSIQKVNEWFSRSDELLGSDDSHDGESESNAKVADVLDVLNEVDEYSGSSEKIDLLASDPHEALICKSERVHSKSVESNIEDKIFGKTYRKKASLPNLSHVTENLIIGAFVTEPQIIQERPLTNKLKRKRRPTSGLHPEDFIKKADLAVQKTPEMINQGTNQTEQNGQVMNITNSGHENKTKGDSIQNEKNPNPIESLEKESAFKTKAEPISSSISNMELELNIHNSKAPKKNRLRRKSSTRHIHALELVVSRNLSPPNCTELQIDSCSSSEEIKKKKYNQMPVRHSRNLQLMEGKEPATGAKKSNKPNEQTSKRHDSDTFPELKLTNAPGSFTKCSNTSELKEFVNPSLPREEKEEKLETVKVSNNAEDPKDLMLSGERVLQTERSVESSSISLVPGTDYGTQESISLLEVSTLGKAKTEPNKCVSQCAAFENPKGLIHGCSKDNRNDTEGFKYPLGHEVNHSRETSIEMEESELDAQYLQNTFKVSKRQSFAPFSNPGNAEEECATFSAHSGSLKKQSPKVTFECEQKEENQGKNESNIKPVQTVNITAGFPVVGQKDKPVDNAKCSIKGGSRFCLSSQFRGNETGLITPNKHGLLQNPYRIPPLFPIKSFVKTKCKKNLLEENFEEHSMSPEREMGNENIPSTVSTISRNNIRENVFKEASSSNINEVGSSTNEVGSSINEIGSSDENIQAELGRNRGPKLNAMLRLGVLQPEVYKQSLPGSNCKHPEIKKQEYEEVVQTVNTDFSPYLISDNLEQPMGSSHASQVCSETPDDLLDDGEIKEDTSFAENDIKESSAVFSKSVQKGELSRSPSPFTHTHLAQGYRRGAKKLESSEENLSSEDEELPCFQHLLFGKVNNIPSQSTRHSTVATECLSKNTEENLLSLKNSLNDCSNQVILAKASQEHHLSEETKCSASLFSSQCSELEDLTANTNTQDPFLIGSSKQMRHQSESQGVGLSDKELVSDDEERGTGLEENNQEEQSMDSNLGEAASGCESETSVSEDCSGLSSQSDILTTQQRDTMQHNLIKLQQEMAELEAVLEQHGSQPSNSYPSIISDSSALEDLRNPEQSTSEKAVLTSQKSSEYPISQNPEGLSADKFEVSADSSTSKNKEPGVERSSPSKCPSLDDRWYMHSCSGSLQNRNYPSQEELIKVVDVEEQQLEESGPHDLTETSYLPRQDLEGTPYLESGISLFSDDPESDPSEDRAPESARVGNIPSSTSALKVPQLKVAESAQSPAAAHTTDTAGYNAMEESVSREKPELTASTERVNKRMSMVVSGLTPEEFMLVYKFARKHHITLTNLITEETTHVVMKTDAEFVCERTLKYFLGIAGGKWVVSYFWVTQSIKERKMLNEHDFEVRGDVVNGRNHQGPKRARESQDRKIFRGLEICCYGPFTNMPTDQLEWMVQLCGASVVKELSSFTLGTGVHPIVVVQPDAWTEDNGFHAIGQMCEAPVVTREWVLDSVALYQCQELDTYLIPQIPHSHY
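Fluorescence polarization: His-tagged BRCT (~35 kDa BRCA1 C-terminus, 250 nM) bound to 100 nM fluorescein-labeled phosphorylated 10-aa BACH1 peptide, pH 7.3 phosphate buffer with DTT and Tween 20. Compounds incubated 12 min at room temperature; inhibition read as lowered polarization.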
BRCT inh red = inhibitors of human BRCA1 BRCT-phosphoprotein interaction (red fluorophore) | Potency, µM (top dose mostly 76.9 µM), hits mostly inhibitors | P38398 | BRCT-phosphopeptide binding, red fluorescence polarization | 0.03% of 75,000 active
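Fluorescence polarization: 100 nM His-tagged BRCA1 BRCT with 100 nM TAMRA-labelled phospho-BACH1 decapeptide, phosphate buffer pH 7.3 with 150 mM NaCl, DTT, 0.01% Tween 20; 12 min RT. Binding inhibition seen as FP decrease.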
Pol III holo inh = blocks replication by bacterial DNA polymerase III holoenzyme. reconstituted DNA polymerase III holoenzyme replication, biochemical. Potency, µM (doses to about 57.1 µM). 0.25% of 71,000 active. AID 603
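Reconstituted *E. coli* holoenzyme (0.35 nM Pol III, 1 nM beta, 154 nM SSB, 2 nM primase) was preincubated with compound for 15 min at RT. Synthesis on 1.4 nM ssM13Gori ran 35 min, then was stopped with PicoGreen/EDTA and read as dsDNA fluorescence.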
Hsp90 Hop PPI = changes Hsp90-Hop TPR2A binding signal, up or down; AlphaScreen TPR2A-His6 binding biotin-Hsp90 C-terminal peptide; Potency, µM (series often up to 57 µM); 0.44% of 71,000 active; active means well fitted curve in either direction with a large enough effect; inconclusive means small, poorly fitted or top-dose-only effect, or another doubt
Tau fil binding = binders of human tau filaments. P10636. recombinant tau filaments, thioflavin S fluorescence, 15 h; filaments grown with octadecylsulfate alongside compound. Potency, µM (doses to about 57.1 µM). 2% of 71,000 active;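 further: actives lower thioflavin S fluorescence by blocking filaments or displacing dye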
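Tau 2 uM in ThS buffer dispensed; compound added; 60 uM ODS added (finals 1 uM tau, 30 uM ODS); 15 h 37 C; fluor ex450/em510.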
Numbers stand for hits; ! = a repeat was not active; [ ] = another dose, or the depositor's remark. Unless noted, the call rests on the fitted dose curve; in most records, active means well fitted curve in the direction sought with a large enough effect; inconclusive means small, poorly fitted or top-dose-only effect, or another doubt; inactive means no such curve, though single readings can be large; an effect the other way counts as inactive or inconclusive.

For O=C(c1cc(Cl)ccc1Cl)N1CCOCC1 the results were YjeE inh inactive, BRCT inh green inactive, BRCT inh red inactive, Pol III holo inh inactive, Hsp90 Hop PPI inactive and Tau fil binding inactive.
`Cc1cc(=O)n2[nH]c(C)c(-c3ccc(Cl)cc3)c2n1` gave YjeE inh inactive, BRCT inh green inactive, BRCT inh red inactive, Pol III holo inh 20µM, Hsp90 Hop PPI inactive and Tau fil binding inactive.
For CN(Cc1ccco1)c1ncncc1-c1cccc(NS(C)(=O)=O)c1 the results were YjeE inh inactive, BRCT inh green inactive, BRCT inh red inactive, Pol III holo inh inactive, Hsp90 Hop PPI inactive and Tau fil binding inactive.
`Cc1cccn2c(=O)c3cc(C(=O)NCc4ccco4)c(=N)n(C(C)C)c3nc12` gave YjeE inh inactive, BRCT inh green inactive, BRCT inh red inactive, Pol III holo inh inactive, Hsp90 Hop PPI inactive and Tau fil binding inactive.
O=C(Nc1cccc2nsnc12)C1CC(=O)N(c2ccccc2)C1 (stereo unspecified) was read as YjeE inh inactive, BRCT inh green inactive, BRCT inh red inactive, Pol III holo inh inactive, Hsp90 Hop PPI inactive and Tau fil binding 20µM.
`COc1cccc(Nc2ncc3nc(-c4ccccc4)c(=O)n(C[C@H]4CCCO4)c3n2)c1` gave YjeE inh inactive, BRCT inh green inactive, BRCT inh red inactive, Pol III holo inh inactive, Hsp90 Hop PPI 13µM and Tau fil binding inactive.
For COC(=O)[C@@H](NC(=O)c1cc(-c2ccccc2)nc2ccccc12)c1ccccc1 the results were YjeE inh inactive, Pol III holo inh inactive, Hsp90 Hop PPI inactive and Tau fil binding inactive.
`OC(CCN1CCOCC1)(c1ccc(Cl)cc1)C1CCCCC1` (stereo unspecified) gave YjeE inh inactive, BRCT inh green inactive, BRCT inh red inactive, Pol III holo inh inactive, Hsp90 Hop PPI inactive and Tau fil binding 20µM.
Cc1cc(C)n2nc(C(=O)Nc3ccc4c(c3)OCO4)nc2n1 was read as YjeE inh inactive, BRCT inh green inactive, BRCT inh red inactive, Pol III holo inh inactive, Hsp90 Hop PPI inactive and Tau fil binding 32µM.
Screening COc1ccc2ccccc2c1C(O)c1nccn1C (stereo unspecified) returned YjeE inh inactive, BRCT inh green 13µM, BRCT inh red inconclusive, Pol III holo inh inactive, Hsp90 Hop PPI inactive and Tau fil binding inactive.
`COC(=O)C(C#N)c1nc2ccccc2nc1N1CCCC1` (stereo unspecified) gave YjeE inh inactive, BRCT inh green inactive, BRCT inh red inactive, Pol III holo inh inactive, Hsp90 Hop PPI inactive and Tau fil binding 16µM.
For CC(=O)N1CCC2(CCCN(c3ccccc3)C2)CC1 the results were YjeE inh inactive, BRCT inh green inactive, BRCT inh red inactive, Pol III holo inh inactive, Hsp90 Hop PPI inactive and Tau fil binding inactive.
For Cc1ccc2[nH]c(-c3cccc(N)c3)cc2c1 the results were YjeE inh inactive, BRCT inh green inactive, BRCT inh red inactive, Pol III holo inh inactive, Hsp90 Hop PPI inactive and Tau fil binding 10µM.
`CC(C)NC(=O)N1CC[C@@]2(CCCN(S(C)(=O)=O)C2)C1` gave YjeE inh inactive, BRCT inh green inactive, BRCT inh red inactive, Pol III holo inh inactive, Hsp90 Hop PPI inactive and Tau fil binding inactive.
Screening COc1ccc(-c2csc(NCc3ccco3)n2)cc1C returned YjeE inh inactive, BRCT inh green inactive, BRCT inh red inactive, Pol III holo inh inactive, Hsp90 Hop PPI inactive and Tau fil binding 12.6µM.
`COCCCCC(=NOCCN)c1ccc(C(F)(F)F)cc1` gave YjeE inh inactive, BRCT inh green inactive, BRCT inh red inactive, Pol III holo inh inactive, Hsp90 Hop PPI inactive and Tau fil binding 32µM!.
For NCCNCCNCCN the results were YjeE inh inactive, BRCT inh green inactive, BRCT inh red inactive, Pol III holo inh inactive, Hsp90 Hop PPI 6.31µM and Tau fil binding inactive.
c1ccc(Nc2cc(Nc3ccccc3)[nH]n2)cc1 was read as YjeE inh inactive, BRCT inh green inactive, BRCT inh red inactive, Pol III holo inh inactive, Hsp90 Hop PPI inactive and Tau fil binding 20µM.
For N#CCCn1c(=O)c(-c2cccc(C#N)c2)nc2cnc(Oc3cccc(Cl)c3)nc21 the results were YjeE inh inactive, BRCT inh green inactive, BRCT inh red inactive, Pol III holo inh inactive, Hsp90 Hop PPI inactive and Tau fil binding inactive.
Screening O=c1c(-c2cccc(F)c2)nc2cncnc2n1Cc1ccccc1 returned YjeE inh inactive, BRCT inh green inactive, BRCT inh red inactive, Pol III holo inh inactive, Hsp90 Hop PPI inactive and Tau fil binding 20µM.
Screening CC(C)C[C@@H](CC(=O)N[C@@H](CCCN)CC(=O)N[C@@H]1CCNC[C@H]1C(=O)N[C@H](CC(=O)N[C@@H](CCC(=O)O)CC(=O)O)CC(C)C)NC(=O)[C@@H]1CNCC[C@H]1N returned YjeE inh inactive, Pol III holo inh inactive, Hsp90 Hop PPI inactive and Tau fil binding inactive.
Screening O=C1c2ccccc2C(=O)N1Cc1nc2ccccc2o1 returned YjeE inh inactive, BRCT inh green inactive, BRCT inh red inactive, Pol III holo inh inactive, Hsp90 Hop PPI inactive and Tau fil binding inactive.
For O=C1c2c(O)cc(O)cc2O[C@@H](c2ccc(O)c(O)c2)[C@H]1O the results were YjeE inh inactive, BRCT inh green inactive, BRCT inh red inactive, Pol III holo inh inactive, Hsp90 Hop PPI inconclusive and Tau fil binding inactive.
For O=C(O)c1cn[nH]c1-n1cnnn1 the results were YjeE inh inactive, BRCT inh green inactive, BRCT inh red inactive, Pol III holo inh inactive, Hsp90 Hop PPI 25µM and Tau fil binding inactive.
For O=C(O)CCC(=O)C(=O)O the results were YjeE inh inactive, BRCT inh green inactive, BRCT inh red inactive[15.4 µM], Pol III holo inh inactive[11.4 µM], Hsp90 Hop PPI inactive[11 µM] and Tau fil binding inactive[11.4 µM].
For O=c1c(-c2cccc(F)c2)nc2cncnc2n1Cc1ccc(F)cc1 the results were YjeE inh inactive, BRCT inh green inactive, BRCT inh red inactive, Pol III holo inh inactive, Hsp90 Hop PPI inactive and Tau fil binding inactive.
`O=C(O)c1cc(S(=O)(=O)Nc2cccc(F)c2)ccc1Cl` gave BRCT inh green inactive and BRCT inh red inactive.
Cn1c(=O)c2ncn(CC(=O)Nc3ccc4c5c(cccc35)CC4)c2n(C)c1=O was read as YjeE inh inactive, BRCT inh green inactive, BRCT inh red inactive, Pol III holo inh inactive, Hsp90 Hop PPI inactive and Tau fil binding 13µM.
CN(C)S(=O)(=O)c1ccc(Nc2ccc(O)c3c2C(=O)c2c([N+](=O)[O-])ccc(O)c2C3=O)cc1 was read as YjeE inh inactive, BRCT inh green inactive[15.4 µM], BRCT inh red inactive[15.4 µM], Pol III holo inh inactive[11.4 µM], Hsp90 Hop PPI inconclusive and Tau fil binding 1µM.
For CCc1c(C)sc(NC(=O)c2cccs2)c1C(=O)OC(C)C the results were YjeE inh inactive, BRCT inh green inactive, BRCT inh red inactive, Pol III holo inh inactive, Hsp90 Hop PPI 25µM and Tau fil binding inactive.
For N#CCCn1c(=O)c(-c2cccs2)nc2cnc(Oc3cccc(Cl)c3)nc21 the results were YjeE inh inactive, BRCT inh green inactive, BRCT inh red inactive, Pol III holo inh inactive, Hsp90 Hop PPI inactive and Tau fil binding inactive.
